An excerpt weighted towards active compounds, which were near 2.8% of everything screened.
KKLEB cytotox – counter-screen for CF NF-kB inhibitors: cytotoxicity; 360,000 compounds, 0.36% hits; KKLEB CF airway cells viability, ATPlite luminescence, overnight; stronger effect = lower value; cells stimulated with P. aeruginosa culture filtrate; activity change (cytotoxicity), % at 5 µM;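 active = corrected activity change at or below -50% at 5 µM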
CF NFkB block – cystic fibrosis NF-kB activation inhibition. inhibition, % at 5 µM. 360,000 compounds, 0.86% hits. AID 588850. KKLEB NF-kB-GFP reporter, PAF-induced, GFP fluorescence overnight;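 active = at least 50% inhibition at 5 µM, scaled per plate between neutral and stimulator controls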;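 also: PAF is a Pseudomonas aeruginosa culture filtrate used as stimulus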
Shn3 inh set2 – inhibitors of Schnurri-3 3'UTR reporter in osteoblasts; Clone20 osteoblast Shn3 3'UTR firefly luciferase, 24 h; inhibition, % at 12.5 µM; 360,000 compounds, 0.52% hits; AID 588674;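 active = mean inhibition of at least 75% with every replicate also reaching 75%; inconclusive = mean inhibition at least 75% but some replicate below; inactive = mean inhibition below 75%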
HIF-2a inh – inhibitors of HIF-2a | 786-0 RCC cells HIF-2a reporter, luciferase luminescence, overnight | inhibition, % at 18.8 µM | 360,000 compounds, 0.72% hits | AID 624352;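 active = inhibition of the luminescence signal of 40% or more relative to plate controls, in a single-dose primary screen at 18.75 µM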
Peg3 promoter – reduces Peg3 promoter-driven luciferase expression in HeLa; HeLa PEG-Prom luciferase reporter, luminescence, overnight; inhibition, % at 20 µM; 360,000 compounds, 1.7% hits; AID 588405;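 active = inhibition of at least 50% at 20 µM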
TRPM1 prom inh – inhibitors of MITF-driven TRPM1 promoter in melanoma cells; SK-MEL-5 TRPM1 promoter luciferase, 24 h; inhibition, % at 12.5 µM; 330,000 compounds, 0.83% hits; AID 488899;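 active = mean inhibition across replicates of 60% or more, whatever share of single replicates reaches that level; inconclusive = some that reach 60%, reason not given; inactive = mean inhibition across replicates below 60%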
Each line names hits and unclear results; the compound was inactive in the other large screens; ! = not active in a repeat.

O=C(O)c1ccc(S(=O)(=O)NN=Cc2c[nH]c3ccccc23)cc1	none (no result: TRPM1 prom inh)
CCN1/C(=C/c2ccc3cccc(C)c3[n+]2CC)Sc2ccccc21	Peg3 promoter 55.7, TRPM1 prom inh 72.2
N=C1S/C(=C\c2cn[nH]c2-c2ccc(F)cc2)C(=O)N1c1ccccc1F	CF NFkB block 50
CN(C)CCCNC(=O)c1ccccn1	none
O=C1/C(=C/c2ccncc2)CCC/C1=C\c1ccncc1	CF NFkB block 86, HIF-2a inh 93, Peg3 promoter 101, TRPM1 prom inh 96
Cc1ccc(NC2=C(Cl)C(=O)c3ccccc3C2=O)cc1	Peg3 promoter 96, TRPM1 prom inh 103
C=CCNCC(=O)N1N=C(c2ccc3ccccc3c2)CC1c1ccc(OC)cc1 (stereo not given)	Peg3 promoter 66
Cc1ccccc1Nc1ccc(S(=O)(=O)N2CCOCC2)cc1[N+](=O)[O-]	Peg3 promoter 59
CC(C)CC1NC(=O)N(CC(=O)N2c3ccccc3NC(=O)C2(C)C)C1=O (stereo not given)	none
COc1ccc(CC(N)c2csc(NC(=O)c3cccc(OC(F)(F)F)c3)n2)cc1 (stereo not given)	Peg3 promoter 94 (no result: TRPM1 prom inh)
Cc1cc(C(C#N)c2ccc(Cl)cc2)c(Cl)cc1NC(=O)c1cc(I)cc(I)c1O (stereo not given)	CF NFkB block 62
Nc1nc(Cl)nc2c1ncn2C1OC(CO)C(O)C1O (stereo not given)	none (no result: TRPM1 prom inh)
Cc1cccc(NC(=O)CN2CCN(CC(=O)Nc3cccc(C)c3)CC2)c1	KKLEB cytotox -55
O=C(COC(=O)c1cnc(Cl)c(Cl)c1)c1ccc(F)cc1	none
COc1ccc(N2CCCn3c2nc2c3c(=O)n(CCc3ccccc3)c(=O)n2C)cc1	Peg3 promoter 52
CC(=O)[C@@]1(O)Cc2c(O)c3c(c(O)c2[C@H](O[C@H]2C[C@H](N)[C@H](O)[C@H](C)O2)C1)C(=O)c1ccccc1C3=O	KKLEB cytotox -53, Shn3 inh set2 93, Peg3 promoter 99 (no result: TRPM1 prom inh)
O=C(CNC(=O)C(c1ccccc1)c1ccccc1)N/N=C\c1cccc(O)c1	none
COc1ccc(NC(=O)c2oc3ccccc3c2NC(=O)COc2ccccc2OC)c(OC)c1	KKLEB cytotox -54, CF NFkB block 54
COc1ccc(NC(=O)CSc2nc(-c3ccc(C)cc3)cc(C(F)(F)F)c2C#N)cc1	none
O=C(CSc1nnc(Nc2ccccc2)s1)NC1CCS(=O)(=O)C1 (stereo not given)	Shn3 inh set2 89.9
Clc1ccc(-c2nnc(-c3ccccc3)c(N3CCSCC3)n2)cc1	none
CC1(C)C2CCC1(CS(=O)(=O)NCc1ccc(C(F)(F)F)cc1)C(=O)C2 (stereo not given)	none
O=C(NCCc1ccccc1)C(=O)NCC1CCCN1S(=O)(=O)c1cccs1 (stereo not given)	none
CC(C)c1ccc(CNC(=O)C2(C)CCCN2C)cc1 (stereo not given)	none (no result: TRPM1 prom inh)
CCc1nc(C)cn1S(=O)(=O)c1ccc(Br)cc1	none
CC(C)(C)c1ccc(CC(=O)N2CCC2(C)C(=O)NCc2cccc3ccccc23)cc1 (stereo not given)	Peg3 promoter 52 (no result: TRPM1 prom inh)
Cc1cc(N2CCN(C)CC2)ccc1NC(=O)c1ccc(-c2ccc(Cl)cc2)o1	HIF-2a inh 41.1, Peg3 promoter 90.4
O=C(C1CCCCCC1)N1CC[C@@H](N2CCC(O)CC2)[C@H](O)C1	none
Cc1oc2c(c1C(=O)O)C(=O)c1ccccc1C2=O	none
CCOc1ccc(NC(=O)c2c(N)n(C)c(=O)[nH]c2=O)cc1	none
Cc1ccc(NC(=O)c2nc[nH]c2C(=O)NC2CCN(C(=O)OC(C)(C)C)CC2)cc1	none
COc1cc(N=c2ssnc2Cl)c(OC)cc1Cl	Shn3 inh set2 94.9!
CCCc1nc(SCC(=O)N2CCC(Cc3ccccc3)CC2)c2c(=O)n(C)c(=O)n(C)c2n1	Peg3 promoter 99
Cn1cc(CCNC(=O)C2CCC(=O)N(CCc3ccc(Cl)cc3)C2)cn1 (stereo not given)	none
O=C(COCc1ccccc1)N[C@@H]1c2ccccc2CC[C@@H]1OCc1ccccc1	none
COc1ccc2c(c1)c(C(=O)O)c(C)n2-c1ccccc1	none
